Source: PMC4336329 (PLoS ONE, 2015)
In all, about 310,000 compounds went through this assay and about 14,000 (4.5%) showed an effect of 50% or more. The effect is printed as a negative number. Only a selection was taken, and strong results are over-represented in it overall.

Target: human ether-à-go-go-related gene (hERG) potassium channel (human, UniProt Q12809)
Experiment: primary screen, population patch clamp on CHO cells stably expressing hERG; higher = less effect of the substance
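Further: peak tail current of the secondary pulse compared with the same well before compound.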

Sequence of human ether-à-go-go-related gene (hERG) potassium channel (Q12809 whole entry, looked up): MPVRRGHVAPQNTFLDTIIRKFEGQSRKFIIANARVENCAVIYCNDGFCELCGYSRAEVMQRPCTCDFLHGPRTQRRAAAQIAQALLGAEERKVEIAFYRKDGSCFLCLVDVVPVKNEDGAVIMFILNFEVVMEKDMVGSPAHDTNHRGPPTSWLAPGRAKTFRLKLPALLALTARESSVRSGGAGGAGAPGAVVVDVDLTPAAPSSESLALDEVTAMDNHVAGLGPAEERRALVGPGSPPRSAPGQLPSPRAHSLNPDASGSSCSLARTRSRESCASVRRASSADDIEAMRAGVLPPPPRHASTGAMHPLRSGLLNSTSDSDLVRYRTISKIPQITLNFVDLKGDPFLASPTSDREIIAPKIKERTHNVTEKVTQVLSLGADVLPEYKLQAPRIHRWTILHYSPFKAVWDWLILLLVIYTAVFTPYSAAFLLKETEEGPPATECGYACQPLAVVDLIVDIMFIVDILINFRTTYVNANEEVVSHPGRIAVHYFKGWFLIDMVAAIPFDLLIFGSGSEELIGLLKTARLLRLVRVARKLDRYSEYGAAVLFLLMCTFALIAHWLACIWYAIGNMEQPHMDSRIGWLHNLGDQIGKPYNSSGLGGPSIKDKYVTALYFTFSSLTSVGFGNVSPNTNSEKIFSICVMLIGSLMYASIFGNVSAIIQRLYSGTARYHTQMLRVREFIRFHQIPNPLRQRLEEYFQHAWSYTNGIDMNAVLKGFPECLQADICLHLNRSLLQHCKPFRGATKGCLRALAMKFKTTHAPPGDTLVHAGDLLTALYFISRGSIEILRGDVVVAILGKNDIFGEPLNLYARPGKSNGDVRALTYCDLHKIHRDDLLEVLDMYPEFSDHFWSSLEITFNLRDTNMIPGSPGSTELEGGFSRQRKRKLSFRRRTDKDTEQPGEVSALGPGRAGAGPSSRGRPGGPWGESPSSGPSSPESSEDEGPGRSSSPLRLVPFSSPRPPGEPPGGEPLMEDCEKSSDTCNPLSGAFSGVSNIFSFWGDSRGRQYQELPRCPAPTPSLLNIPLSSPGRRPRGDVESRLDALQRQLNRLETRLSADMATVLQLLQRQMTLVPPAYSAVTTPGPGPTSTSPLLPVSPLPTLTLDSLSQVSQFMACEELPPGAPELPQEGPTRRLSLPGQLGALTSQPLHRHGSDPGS

SMILES | hERG current change (%, negative = inhibition) at 10uM [%]
CCOC(=O)c1cnn(-c2ccccc2)c1-n1cccc1 | -8.27
COc1ccc(Nc2c3c(nc4ccccc24)CCCC3)cc1OC | -73.2
CN(Cc1c(O)ccc2c1oc(=O)c1ccccc12)C1CCCCC1 | -42.8
CC(=O)N1c2ccc(S(=O)(=O)N3CCC(C(=O)Nc4cc(C)cc(C)c4)CC3)cc2CC1C (stereo not shown) | 2
CC(CC(=O)NC1CCCCC1)S(=O)(=O)c1ccc2c(c1)NC(=O)CO2 (stereo not shown) | 5.72
COc1ccc(S(=O)(=O)N2CCC(n3cnc4cc(C(F)(F)F)ccc43)CC2)cc1 | -73.1
CCOc1ccc(NC(=O)c2ccccc2NC(=O)CN2CCN(C(C)=O)CC2)cc1 | -3.2
CCN(CC)c1ccc(-c2sc(Nc3ccccc3)n[n+]2-c2ccc(F)cc2)cc1.[Cl-] | -71.6
O=C(CNCc1ccccc1)Nc1ccc(Oc2ccccc2)cc1 | -18.7
CCOC(=O)N1CCN(CCC(=O)Nc2ccc(C)cc2)CC1 | 4.65
CC(=O)CCc1ccc(OCC(O)CNCCOc2ccc(C)cc2)cc1 (stereo not shown) | -55.9
CCOc1ccc(-c2c(C)n([O-])c3c([n+]2=O)CCCCC3)cc1 | 17.4
COCc1c(C(=O)NCC2COc3ccccc3O2)oc2ccccc12 (stereo not shown) | -30.1
FC(F)(F)c1ccccc1CN1CCN(C2CCCCCC2)CC1.O=C(O)C(=O)O | -49.3
CCOC(=O)c1[nH]c2ccc(OC)cc2c1NC(=O)CN1CCc2ccccc2C1 | -12.4
CC(=Nc1ccccc1)c1sc2ccccc2c1O | -10.8
Cc1ccc(-n2nc(C(=O)N3CCOCC3)cc2-c2ccc(Cl)cc2)cc1 | -83.3
O=C(c1ccc(F)cc1)N1CCC2(CC1)OCCO2 | 19
Cc1cccc(C(=O)NCCCNC(=O)c2cccc(C)c2)c1 | -3.67
CCOC(=O)N1CCN(c2nc(-c3cccs3)nc3ccccc23)CC1 | -1.74
O=S(=O)(c1ccccc1)N(CC1CO1)c1cc(Cl)ccc1Cl (stereo not shown) | 14.2
CCC1=NN2C(=N)/C(=C/c3cc(C)n(-c4ccccc4)c3C)C(=O)N=C2S1 | 16.2
CCN1C(=O)C(=O)N(Cc2ccc(OC)c(F)c2)C1=O | 15.1

SMILES | hERG current change (%, negative = inhibition) at 10uM [%]
COc1ccc(C(=O)C2CCN(CC(=O)Nc3cc(C)cc(C)c3)CC2)cc1 | -65.2
CC(=O)Nc1ccc(C(=O)NC(C)c2ccc(-n3ccnc3)cc2)cc1 (stereo not shown) | 7.74
O=C(O)c1ccn(CSc2cc(Cl)ccc2Cl)n1 | 5.46
CN1CCN(c2ccc(S(=O)(=O)N3CCCCC3)cc2[N+](=O)[O-])CC1 | -48
Cc1ccc(S(=O)(=O)NCCCCCC(=O)N(C)C)cc1 | 6.32
CC(=C1C(=O)c2ccccc2C1=O)N1CCN(C/C=C/c2ccccc2)CC1 | -55.6
COc1cc(CN2CCN(Cc3cn(C)c4ccccc34)CC2CCO)cc(OC)c1 (stereo not shown) | -43.7
Cc1c(NC(=O)/C=C/c2cn(-c3ccccc3)nc2-c2ccc(F)cc2)c(=O)n(-c2ccccc2)n1C | 7.47
O=C(C1COc2ccccc2O1)N1CCOCC1 (stereo not shown) | 10.5
COc1cccc(-c2cccc(NC(=O)C3CCN(Cc4cnn(C)c4)CC3)c2)c1 | -15.6
O=C(C1=NN[C@@H]2C(=O)N(c3cccc(F)c3)C(=O)[C@H]12)C(c1ccccc1)c1ccccc1 | -19.2
CN(C(=O)c1ccc2c(c1)SC1=NS(=O)(=O)CCN12)C(c1ccccc1)c1ccccc1 | -61
COC(=O)C1=C(c2c(C)noc2C)C[C@@H]2CC[C@H]1N2C(=O)NCCNC(C)=O | 22.2
COCCCn1c(=O)c2sccc2n2c(CCCC(=O)NCc3cccc(OC)c3)nnc12 | -6.59
Cc1ccsc1C(=O)C1CCCN(Cc2cnn(C)c2)C1 (stereo not shown) | 12
CCN(CC)CCn1c(=N)n(CCO)c2ccccc21 | 5.99
O=C(CN1CCN(S(=O)(=O)c2ccc(Cl)cc2)CC1)NCc1cccs1 | -59.1
O=C(c1ccco1)N1CCN(C(=O)c2cnn(-c3ccc(Cl)cc3)c2C2CCNCC2)CC1 | 15
CCOCc1[nH]c(=S)[nH]c(=O)c1Cc1ccc(OCC(C)C)cc1 | 14
Cc1[nH]c2ccccc2c1/C=N/NC(=S)NC(C)C | 12.1
Oc1ccccc1OCc1nc2ccccc2s1 | -13.7
CSc1cccc(NC(=O)C2CCN(S(=O)(=O)c3ccc4c(c3)NC(=O)CO4)CC2)c1 | 12.3
CCOC(=O)c1c(N)c2cc([N+](=O)[O-])cnc2n1C | 17.3

SMILES | hERG current change (%, negative = inhibition) at 10uM [%]
O=C(N/C(=C/c1ccc(F)cc1)C(=O)N1CCCC1)c1ccccc1 | 19.5
O=C(CN(Cc1ccccc1)C(=O)c1csnn1)NCc1ccccc1 | 8.5
CCCN1C(=O)c2cc(C(=O)NC3CCCC3)ccc2C1O (stereo not shown) | -2.01
CCOC(=O)CSc1nnc(-c2ccoc2C)n1-c1ccc(OCC)cc1 | -66.5
Cn1c(-c2cccc([N+](=O)[O-])c2)cnc1NCc1cccc([N+](=O)[O-])c1.O=C(O)C(=O)O | -77.8
CCOc1ccc(NS(=O)(=O)c2ccc(OC)c(NC(=O)c3ccc4c(c3)OCCO4)c2)cc1 | -2.7
O=[N+]([O-])c1ccc(C(O)CN2CCN(Cc3ccccc3)CC2)cc1 (stereo not shown) | -73.4
CN(C)c1ccc2c3c(ccc(N(C)C)c13)C(=O)OC2 | -59.1
Cc1ccc(C)n1CCN1CCN(C(=O)c2ccc(Cl)cc2)CC1 | -50.3
CCOc1ccc(CSC2=NCCN2)cc1Cl.Cl | -50.9
O=C(c1cnn2ccccc12)N(Cc1ccco1)C1CCCC1 | 4.7
CCOc1ccc(S(=O)(=O)N2CCOCC2)cc1NC(=O)CN1C(=O)NC(CC)(c2ccccc2)C1=O (stereo not shown) | -73.5
COC(=O)C1=C(C)N(Cc2cccnc2)C(=O)C1 | -0.706
O=C(O)c1cccc(N2C(=O)c3cc4cccc(Br)c4cc3C2=O)c1 | 18.4
COc1ccc(CNCc2ccc3c(c2)OCO3)cc1Br.O=C(O)C(=O)O | -23.1
COc1ccc2oc(C(=O)OCC(=O)NC3CC3)c(C)c2c1 | 11
CCCCn1c(CCNC(=O)CC)nc2ccccc21 | -11.2
COc1cc(C(=O)NCCCc2nc3ccccc3n2Cc2cc(C)ccc2C)cc(OC)c1OC | -33.6
O=S(=O)(c1ccc(Cl)cc1)N1CCN(c2ccccn2)CC1 | -4.62
O=C(NCc1ccccc1)C(c1ccccn1)N(C(=O)c1csnn1)c1ccccc1F (stereo not shown) | -5.45
O=C(Cc1ccccc1[N+](=O)[O-])NC1CCN(Cc2ccccc2)CC1 | -1.68
